The values below come from the supplement of paper PMC6555819.

This assay deals with VDR:RXRa (NR concentration 270 nM, RXRa partner concentration 90 nM). Briefly: PBM binding z-score (relative to random genomic background probes); higher = stronger binding; sequences stand for … in GC…GCGATTGACAGCGTAGAATGAAGG
How it is done: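 Protein-binding microarray (Agilent 4x180K custom design, double-stranded 60-nt probes: 5' GC cap, 34-nt variable region, 24-nt constant primer region; full probe sequence given). Purified or IVT nuclear receptor:RXRα heterodimers (3:1 NR:RXRα, mostly 270:90 nM) or homodimers were incubated for 1 h in PBS with 2% milk and no ligand, then detected with Alexa488 antibodies. Fluorescence from o1-orientation probes (~5 replicates averaged) was converted to z-scores against 500 random hg19 background probes. Variable regions are seed direct-repeat (DR0–DR5) sites, all their single-nucleotide variants and half-site ablations.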
As for GCTCGGAGGACAAGGTCAGGGCTTTGTCCGTAGA, the PBM binding z-score is 1.64.
The same measure for CAAAGTAGGTCAAGAGGTCAAAGTCCGCTTCCCG: 6.25; for CGTCCAAGGTCCATGCTAGGTCAGTGAAAGCATT: 0.731; for CAAACTAGGTCAAGGTCAAATTCGGTTTGTGCCA: 5.06.
With TCGGGTAGGTTACGGGGGCATTCAGGGATGAAGA the figure was 4.77; with CCGACTTGGGCAAAGGTTACCATACTCAGTACGA, 0.927.
With TAGCCTCGGTCATTCAGGGGCCAGTATAGAAAGC the figure was 0.169; with CCGAGTAGGTGACGAGGGGGCATTCAGTGCGAAT, 4.37; with TCGAGTAGGTTTCGGGGGCATTCAGGGATGAAGA, 2.7.
As to CGAACTAGGTCAAAGGACAGTGGAAGGCGACGTA, the PBM binding z-score came out at 1.21.
With CCGACTGGGTCAAAGGTTACCATACTCAGTACGA the figure was 4.41; with CCGAGTAAGTTACGAGGGGGCATTCAGTGCGAAT, 3.83; with GCTGCAAGGTCAACTGATGGTCAGCTAAAGCTCG, 4.66.
ATATGTAGGTTAGGGTCATTCAGAAAGTAGGGAA showed a PBM binding z-score of 4.7.
The same measure for ATATGTAGGTTAGGGTTATTCAGAAAGTAGGGAA: 1.94; for CCTACTGGGCCAAAGGTCATTGACTCCAATGCTC: 4.58.
The same measure for ACTCGGAGGACAAAGGTGAGAGCTACGCCAGTGA: 0.122; for CAAACTAGGTCAAAGGTCAAGGTCGAGCCAACCA: 6.86; for GCTTACGGGTCAAAGGTTATGGCATGAATAGAAT: 5.58.
Take TCTGCTTGGTCAACGATGGTCAGCTAATCTGCTA: the PBM binding z-score was -0.63.
The same measure for CGAACTAGTTCAAGGACAGTGAATCTCCGCACGC: 0.348; for CCGAGTAGGTTACGAAGGGGCATTCAGTGCGAAT: 3.08; for TATTGTAGATCAAAGGTTAAGAAAGCCGAAGCCT: 1.54.
CGAACTAGGTCAGAACAGTACAGTGAAGGATGAT came in with a PBM binding z-score of 0.879.
In the case of CCGGGTAGGTTACGAGGGGGCATTCAGTGCGAAT, the PBM binding z-score amounted to 5.31.
For the sequence TGAATGAGGTTTAAGATCAGGGAACGTGGCGTCG, the PBM binding z-score is -0.255.
Turning to CCAGACAGGTGAAAGGTAACTCACTCTGGTACGC, the PBM binding z-score came to 0.767.
For CCGAGTGGGTTACGAGGGGGCATTCAGTGCGAAT, the PBM binding z-score was 5.13.
TCGAGTAGGTTACGGGGGCATTGAGGGATGAAGA displayed a PBM binding z-score of 3.66.
As to ATCGAAAGGGCGTGAGGTGAGTATACAGAAAGGC, the PBM binding z-score amounted to 0.49.
The same measure for CCGAGTAGGGTACGAGGGGGCATTCAGTGCGAAT: 4.33.
On to TCATATAGGTAATAGGTGAAAGTCGGTGTGGTAA, for which the PBM binding z-score worked out at 0.883.
CGAACTAGGTCAAAGGGCAGTGAAAGGCGACGTA returned a PBM binding z-score of 2.63.
For CGAGCTAGGTCACCAGGACAGTGAAGAGGTTGGA, the PBM binding z-score was 1.63.
Sequence CGAACTATGTCAAGGACAGTGAATCTCCGCACGC returned a PBM binding z-score of -0.248.
Take ACTCGGAGGACAGAGGTCAGAGCTACGCCAGTGA: the PBM binding z-score amounted to 2.99.
GCTAGTGGGTCAGTAAAAGGTCACACACCGGTCG came in with a PBM binding z-score of 4.9.
For the sequence AGTCAAAGTTCATCTAGGTATCGTAAGATATGCT, the PBM binding z-score is 5.01.
The same measure for AGTCAAAGTTCAGGACGAGGTAATGTAAAGCACG: 3.07; for CTCTGTAGGTTAAGGGGGTCATTCAGTTTGAAAG: 7.66.
